Results as given in PubChem BioAssay AID1117319 (Southern Research Institute, 2015).
Values joined by “and” are separate entries in the source; they are usually repeats but may differ in a detail not shown here. Equal values may be shown once. Among all 260,000 compounds or so, about 1,500 (0.58%) were called active. About 5% were inconclusive and are not listed.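 Rule for the calls: active = inhibition above a set limit at one or more doses, reproduced on every date tested; inconclusive = results disagree between test dates, or hit never tested in dose response; inactive = the rest.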 Only a sample is shown. Measured potencies and affinities stand elsewhere.

Target: Virion infectivity factor (Human immunodeficiency virus type 1 group M subtype B (isolate BH10)) + Virion infectivity factor (Human immunodeficiency virus type 1 group M subtype B (isolate BRU/LAI)) + Virion infectivity factor (Human immunodeficiency virus type 1 group M subtype B (isolate PCV12)) + Virion infectivity factor (Human immunodeficiency virus type 1 group M subtype B (isolate HXB2)) + DNA dC->dU-editing enzyme APOBEC-3G (Homo sapiens) (UniProt P69720+P69721+P69722+P69723+Q9HC16)
Assay: inhibitors of Vif binding to APOBEC3G peptide, primary screen, biochemical, TR-FRET, GST-Vif 1-94, biotin-A3G peptide, dose response retest (AID 1117319);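 note: Vif residues 1-94 fused to GST binding biotinylated APOBEC3G peptide 110-148; 0% = full assay without inhibitor and 100% = GST in place of GST-Vif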
Conditions: active compounds read high

Row | SMILES | inhibition
1 | COc1ccc(C)cc1S(=O)(=O)NCC(c1ccco1)N1CCc2ccccc2C1 (stereo not drawn) | -3.21% (inactive)
2 | N#CC1=C(N)OC2=C(C(=O)CC(c3ccco3)C2)C1c1ccc(OCc2c(F)cccc2Cl)cc1 (stereo not drawn) | 13.6% (inactive) and 14.7% (inactive)
3 | COc1cccc(C2C(C#N)=C(N)OC3=C2C(=O)CCC3)c1OC(=O)c1ccco1 (stereo not drawn) | 22.1% (inactive)
4 | Cc1ccc(NC(=O)C(C)Sc2nc(-c3ccccc3)cc(=O)[nH]2)cc1 (stereo not drawn) | -0.75% (inactive)
5 | O=C1C=C(c2ccccc2)C(c2ccccc2)C1 (stereo not drawn) | 0.24% (inactive)
6 | COc1ccc(S(=O)(=O)N2CCN(C(=O)c3c(-c4ccccc4)noc3C)CC2)cc1 | 0.45% (inactive)
7 | COc1ccc(N2CCN(C(=O)COc3ccc4ccccc4c3)CC2)cc1 | 2.55% (inactive)
8 | COc1ccc(C(=O)N2CCN(c3cccc(Cl)c3)CC2)cc1 | -2.36% (inactive)
9 | COc1ccc(N2CCN(C(=O)COC(=O)c3c(-c4ccccc4)noc3C)CC2)cc1 | -5.58% (inactive)
10 | Cc1onc(-c2ccccc2Cl)c1C(=O)N1CCCC1 | -6.38% (inactive)
11 | O=C(COc1ccccc1)N1CCN(c2ccccc2)CC1 | 10.3% (inactive)
12 | COc1ccc(N2CCN(C(=O)c3ccc(C)cc3Cl)CC2)cc1 | 6.52% (inactive)
13 | Cc1onc(-c2ccccc2Cl)c1C(=O)N1CCN(c2ccccc2)CC1 | -3.16% (inactive)
14 | CCS(=O)(=O)N1CCC(C(=O)NC2CCCCCCC2)CC1 | 1.17% (inactive)
15 | Cc1cc(C(=O)N2CCN(S(=O)(=O)c3ccc(C)c(C)c3)CC2)no1 | 3.5% (inactive)
16 | COc1ccc(C)cc1NC(=O)c1cnc2scc(C)n2c1=O | -5.79% (inactive)
17 | COc1ccc2cc(C3CC(c4cccs4)=NN3S(C)(=O)=O)c(Cl)nc2c1 (stereo not drawn) | -0.38% (inactive)
18 | COc1ccc2[nH]c(C(=O)NCc3ccccc3)c(C)c2c1 | 1.63% (inactive)
19 | Cc1ccc(NS(=O)(=O)c2csc(C(N)=O)c2)cc1C | -5.43% (inactive)
20 | CN(CC(=O)NCCc1ccc(S(N)(=O)=O)cc1)Cc1ccc(Cl)cc1Cl | 4.74% (inactive)
21 | Cc1cc([N+](=O)[O-])nn1CC(=O)N1CCc2ccccc2C1 | -2.29% (inactive)

Row | SMILES | inhibition
22 | Cc1ccc(C)c(NC(=O)CN(C)C(=O)Cc2coc3cc(C)c(C)cc23)c1 | 0.3% (inactive)
23 | O=C(COC(=O)c1cnccn1)Nc1cc(S(=O)(=O)N2CCOCC2)ccc1Cl | -11.1% (inactive)
24 | O=[N+]([O-])c1ccc(-c2ccc(C=Nc3cccc4ccccc34)o2)cc1 | 3.05% (inactive)
25 | O=[N+]([O-])c1ccc(-c2ccc(/C=N/c3c(-c4ccco4)nc4ccccn34)o2)cc1 | 7.55% (inactive)
26 | Cc1ccc(Nc2c(-c3ccco3)nc3ccccn23)cc1 | 12% (inactive)
27 | CN(C)c1ccc(-c2nc3ccccn3c2/N=C/c2ccc(Br)cc2)cc1 | 6.4% (inactive)
28 | O=[N+]([O-])c1cc(-c2ccc(/C=N/n3cnnc3)o2)ccc1Cl | 6.34% (inactive)
29 | Cc1cc([N+](=O)[O-])c(C)cc1-c1ccc(/C=N/n2cnnc2)o1 | 1.64% (inactive)
30 | COc1cc(-c2nc3ccccn3c2/N=C/c2cc(OC)c(O)cc2Cl)ccc1O | 22.2% (inactive)
31 | c1ccc(Nc2c(-c3ccco3)nc3ccccn23)cc1 | -2.7% (inactive)
32 | COc1cc2[nH]c(=S)n(Cc3cccs3)c(=O)c2cc1OC | -5.73% (inactive)
33 | Cc1cc(C)cc(OCC(=O)NN2C(=O)c3ccccc3C2=O)c1 | 2.37% (inactive)
34 | Cc1ccc(N(CC(=O)NC(C)(C)C)C(=O)CS(=O)CC(=O)Nc2ccc(F)cc2)cc1 (stereo not drawn) | 10.4% (inactive)
35 | CCN(CC(=O)Nc1ccc(OC)cc1)C(=O)c1ccc2c(c1)NC(=O)C(C)S2 (stereo not drawn) | 6.39% (inactive)
36 | COc1cccc(C(=O)N2CCN(C(=O)c3cccc4ccccc34)CC2)c1OC | 1.56% (inactive)
37 | CSC1=N/C(=C\c2ccccc2)C(=O)N1C | 4.78% (inactive)
38 | O=C(CN1C(=O)S/C(=C/c2ccccn2)C1=O)N1CCOCC1 | 2.37% (inactive)
39 | CCCCCn1c(=NC(=O)c2ccco2)c(C(=O)OCC)cc2c(=O)n3ccccc3nc21 | 4.41% (inactive) and -0.06% (inactive)
40 | COc1cc(-c2nnc(NC(=O)CCS(=O)(=O)c3ccccc3)o2)cc(OC)c1OC | 2.37% (inactive)
41 | CC1(C)CC(=O)C2=C(C1)N(Cc1ccco1)C(=O)NC2(C(F)(F)F)C(F)(F)F | -1.11% (inactive)
42 | Cc1cc(/C=C2\SC(=S)N(Cc3ccco3)C2=O)c(C)n1-c1ccccc1 | 3.57% (inactive)

Row | SMILES | inhibition
43 | O=C1CNC(=S)N1Cc1ccc(F)cc1 | 5.9% (inactive)
44 | Cn1cccc1/C=C1\SC(=S)N(NC(=O)c2ccc(F)cc2)C1=O | 14.3% (inactive)
45 | O=C(O)Cn1cc(/C=C2/NC(=O)N(c3ccc(Cl)cc3)C2=O)c2ccccc21 | -2.83% (inactive)
46 | Cc1cc(/C=C2/C(=O)NN(c3ccccc3)C2=O)c(C)n1-c1ccc(O)cc1 | -5.99% (inactive)
47 | O=C1c2cccnc2C(=O)N1Cc1ccco1 | 7.44% (inactive)
48 | O=C(O)Cn1cc(/C=C2\SC(=O)N(c3ccccc3)C2=O)c2ccccc21 | -7.51% (inactive)
49 | CNC(=O)C[C@H]1C(=O)N(C2CCCCC2)C[C@@H]1C | 8.77% (inactive)
50 | COCCn1c(C)cc(/C=C(\C#N)C(=O)OCC(=O)N(C)c2c(N)n(Cc3ccccc3)c(=O)[nH]c2=O)c1C | 10.7% (inactive)
51 | N#Cc1c(F)cccc1NCc1cccs1 | -3.38% (inactive)
52 | Cc1nc(C)c(C(=O)C2=C(O)C(=O)N(CCCn3ccnc3)C2c2ccc(Cl)cc2)s1 (stereo not drawn) | 0.13% (inactive)
53 | COc1ccc(-c2cc(C(=O)N3CCC3)c3ccccc3n2)cc1OC | -14.9% (inactive)
54 | Cc1ccc(C(=O)O)c(C(=O)Nc2nc3ccccc3s2)c1 | -4.97% (inactive)
55 | O=C(/C=C/c1cccs1)Nc1ccc(N2CCOCC2)c(S(=O)(=O)Nc2ccccc2Cl)c1 | -5.05% (inactive)
56 | Cn1c(=O)n(C)c2cc(/C=C3/NC(=O)N(Cc4ccccc4)C3=O)ccc21 | -1.59% (inactive)
57 | O=Cc1cccn1-c1ccc2ccccc2c1 | -0.71% (inactive)
58 | O=C1N/C(=C/c2cccn2-c2ccc(F)cc2)C(=O)N1Cc1ccccc1 | 6.05% (inactive)
59 | Cc1ccc(/C=C2/NC(=O)N(Cc3ccccc3)C2=O)s1 | 3.49% (inactive)
60 | COc1cccc(OCCn2cccc2/C=C2/C(=N)N3OC(C)=CC3=NC2=O)c1 | 1.07% (inactive)
61 | O=C1Nc2ccccc2/C1=C\c1cccn1-c1ccc(OC(F)(F)F)cc1 | 5.25% (inactive)
62 | CC1=CC2=NC(=O)/C(=C\c3cccn3CCOc3cccc(C)c3)C(=N)N2O1 | -1.97% (inactive)
63 | Cn1cccc1/C=C1\SC(=Nc2ccccc2)NC1=O | -5.03% (inactive)
